TDP1 cell CPT: qHTS for Inhibitors of human tyrosyl-DNA phosphodiesterase 1 (TDP1): qHTS in cells in presence of CPT | chicken DT40 Tdp1-/-;hTDP1 cells + 20 nM CPT, ATP luminescence, 48 h | Potency, µM (series often up to 46.2 µM), inactives show at the top dose activity change, negative = growth inhibition, hits mostly inhibitors | 420,000 compounds, 12% hits | AID 686979, 2013; further: potency means the concentration at half of the fitted maximal effect; nearly all actives have a fitted effect of over 55% in size
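Chicken DT40 Tdp1-/- cells complemented with human TDP1, 400 cells/well, exposed to compounds plus 20 nM camptothecin for at least 48 h at 37 C; viability read as ATP content by CellTiter-Glo luminescence.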
IL1B secr inh: qHTS for Inhibitors of Inflammasome Signaling: IL-1-beta AlphaLISA Primary Screen | THP-1 LPS/ATP IL-1B secretion, AlphaLISA, 16 h; stronger effect = lower value | activity change, % at 57.5 µM | 360,000 compounds, 4.7% hits; in the data active means activity change below about -50%; inconclusive means mostly about -30% to -49%
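THP-1 cells pretreated 1 hr with compounds (up to 57.5 uM final), then stimulated with LPS (250 ng/mL final) plus ATP (1.25 mM final); secreted IL-1B measured by AlphaLISA after 16 hr, decreased signal indicating inhibition.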
HT1080 IDH1KD tx: qHTS for induction of synthetic lethality in tumor cells producing 2HG: qHTS for the HT-1080-IDH1KD cell line; HT-1080 IDH1 knockdown viability, ATP luminescence, 48 h; Potency, µM (series often up to 46.1 µM), for the others: at the highest dose activity, negative = toxicity, usual class: cytotoxic; 360,000 compounds, 2% hits;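 further: potency means the concentration at half of the fitted maximal effect; 0% = DMSO wells and -100% = cell-free medium wells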
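Knockdown cells (IDH1KD HT-1080) received compounds 2 h after plating at 750 cells/well and were kept 48 h at 37 °C in 5% FBS RPMI. A CellTiter-Glo luminescence read gave % activity for curve fitting.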
HT1080-NT tox: qHTS for induction of synthetic lethality in tumor cells producing 2HG: qHTS for the HT-1080-NT fibrosarcoma cell line. HT-1080-NT fibrosarcoma viability, CellTiter-Glo ATP luminescence, 48 h. Potency, µM (titrated, usually from 46.1 µM), for inactives: at the top dose activity, negative = less viability, hits mostly cytotoxic. 360,000 compounds, 1.6% hits;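 further: NT is the 2HG producing partner of a matched IDH1 knockdown line; potency means the concentration at half of the fitted maximal effect; 0% = DMSO-treated cells and -100% = media-only wells without cells; nearly all actives have a fitted effect of over 55% in size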
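Compounds were tested in concentration-response format on HT-1080-NT cells for 48 hours at 37 degrees C. Cell viability came from CellTiter-Glo luminescence; curves were classified by r2, response magnitude and activity.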
DT40 TDP1 no CPT: qHTS for Inhibitors of human tyrosyl-DNA phosphodiesterase 1 (TDP1): qHTS in cells in absence of CPT; AID 686978, 2013; DT40 Tdp1-/- hTDP1 cells, no CPT, ATP luminescence, 48 h; Potency, µM (series often up to 46.2 µM), without a hit: top-dose activity change, negative = growth inhibition, actives largely listed as inhibitors; 420,000 compounds, 15% hits; further: potency means the concentration at half of the fitted maximal effect; nearly all actives have a fitted effect of over 55% in size
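A cellular qHTS used chicken DT40 cells lacking endogenous Tdp1 but carrying stably transfected human TDP1. Compounds were applied without camptothecin, and cell growth kinetics were judged by ATP-dependent luminescence after ≥48 hr.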
* = called active by the depositor; ? = inconclusive; · = not tested or not shown; ! = a repeat was not active; [ ] = another dose, or the depositor's remark. The list is not random: actives were taken first. Their share in the collection is about 19%. Unless noted, the call rests on the fitted dose curve; in most records, active means well fitted curve in the direction sought with a large enough effect; inconclusive means small, poorly fitted or top-dose-only effect, or another doubt; inactive means no such curve, though single readings can be large; an effect the other way counts as inactive or inconclusive. Unless noted, on the % scale 0 is the no-effect control and ±100 the full control effect.

SMILES	TDP1 cell CPT	IL1B secr inh	HT1080 IDH1KD tx	HT1080-NT tox	DT40 TDP1 no CPT
COc1cccc(/C=N/NC(=O)c2ccc(-n3cnnn3)cc2)c1	-3.8%	-8.3	?	?	-16.6%
CCC(=O)N1CN(S(=O)(=O)c2ccc(C)cc2)CC1C (stereo not drawn)	-2.0%	5.4	0.4%	3.9%	-4.8%
CCOCCCNCc1cn(-c2ccc(F)cc2F)nc1-c1ccccc1C	14.6µM*	-76.9*	-10.3%	-9.3%	16.4µM*
CC(C)CC(C(=O)Nc1oc(-c2ccco2)c(-c2ccco2)c1C#N)N1C(=O)c2ccccc2C1=O (stereo not drawn)	-0.8%	2.5	10.1%	8.4%	1.3%
Cc1ccc(S(=O)(=O)Oc2ccccc2/C=N/NC(N)=S)cc1	4.11µM*	16.5	?	4.47µM*	6.51µM*
CCN1CCc2c(OCC(=O)N3N=C(c4cccs4)CC3c3ccc(F)cc3)cccc2C1=O (stereo not drawn)	20.6µM*	-57.3*	?	?	18.4µM*
Cc1ccccc1-c1nn(-c2ccc(F)cc2F)cc1CNCC(C)O (stereo not drawn)	-27.6%	-19.1	-9.6%	-0.5%	?
N#Cc1ccc2ccn(CC(=O)NCc3ccccc3)c2c1	?	-0.1	-22.7%	-6.4%	18.4µM*
CN(CC(=O)Nc1cccc(F)c1)C(=O)c1ccc(C2SCCS2)cc1	?	?	-18.2%	-4.8%	?
COc1ccccc1NC(=O)N(CCCN1CCOCC1)Cc1cc2cc3c(cc2[nH]c1=O)OCO3	-15.9%	-17.5	0.0%	11.7%	?
COc1ccc(Cl)cc1NC(=O)CN(C)C(=O)Cn1cnnn1	-5.0%	14.8	4.6%	6.1%	-0.4%
CN(C)Cc1csc(NC(=O)Nc2cccc(Cl)c2)n1	25.9µM*	?	?	?	18.4µM*
C=CCc1cccc2cc(C(=O)N(CC)CC)c(=O)oc12	7.8%	-5.9	0.3%	0.3%	4.4%
O=C(c1ccc2ccccc2c1)N1CCc2ccccc21	11.8%	21.2	-4.2%	-3.5%	-10.8%
CCOC(=O)C(C)N1N=C(/C=C/c2ccc(OC)cc2)CCC1=O (stereo not drawn)	?	4.0	4.2%	1.3%	13µM*
Cn1c(=O)n(C)c2cc([N+](=O)[O-])c(N3CCN(C(=O)c4ccc(Cl)cc4)CC3)cc21	?	-80.0*	?	0.0%	?
COc1ccc(C(NC(=O)C2CCCCC2)c2c(O)ccc3ccccc23)cc1 (stereo not drawn)	?	-19.0	-12.2%	-13.6%	18.4µM*
Cc1ccccc1NC(=S)N(Cc1cccs1)C1CCCCC1	-28.8%	-2.9	-13.2%	1.3%	9.2µM*
CC[C@]12c3[nH]c4ccc(Cl)cc4c3CCN1C(=O)[C@@H](CC(=O)NCCCN(C)C)C[C@@H]2C(=O)N1CCN(C(=O)c2ccco2)CC1	10.4%	24.2	-1.5%	-2.6%	-7.8%
COc1cc(OC)c(C(=O)NC2CCCc3ccccc32)cc1OC (stereo not drawn)	?	13.5	-1.5%	-17.7%	?
Cc1ccc(S(=O)(=O)NC(=O)NCCc2ccccc2)cc1	3.1%	-2.6	0.2%	2.7%	0.1%
CC(=O)Oc1ccc2ccccc2c1C(NC(=O)Cc1ccccc1)c1ccc(Cl)cc1 (stereo not drawn)	?	-18.0	18.4µM*	?	20.6µM*
Cc1ccccc1[C@H](NC1c2ccccc2C=Cc2ccccc21)P(=O)(c1ccccc1)c1ccccc1	?	-74.3*	13µM*	14.6µM*	?
CN1c2ccccc2C(C)(C)[C@]12C=Cc1cc(O)ccc1O2	2.59µM*	37.1	18.4µM*	?	7.31µM*
O=C(NCc1ccc(F)cc1)C1CCCN1S(=O)(=O)c1ccccc1C(F)(F)F (stereo not drawn)	13µM*	2.3	-2.0%	-1.6%	?
SMILES	TDP1 cell CPT	IL1B secr inh	HT1080 IDH1KD tx	HT1080-NT tox	DT40 TDP1 no CPT
Cc1cc(NC(=O)C(C)SCC(=O)N(C)Cc2c(F)cccc2Cl)no1 (stereo not drawn)	?	9.3	-16.7%	-13.2%	?
Cc1nc(C)c(-c2csc(Nc3cccc(O)c3)n2)s1	?	?	?	?	23.1µM*
S=c1cn[nH]c2ccccc12	-10.5%	-11.4	1.8%	-2.7%	-29.5%
CCC(C)Sc1cccc(-c2nc3cc(C)ccn3c2NC2CCCCC2)c1 (stereo not drawn)	16.4µM*	-82.2*!	18.4µM*	11.6µM*	14.6µM*
Fc1ccccc1N1CCN(c2ncnc3nc[nH]c23)CC1	-10.2%	-2.2	15.0%	15.0%	1.9%
CCN(C[C@H]1N[C@@](CC)(C(=O)OC)[C@H]2C(=O)N(C)C(=O)[C@@H]12)S(=O)(=O)c1ccccc1	1.8%	0.7	10.3%	8.0%	-0.1%
O=C1OC(c2ccccc2)=C/C1=C/N1CCOCC1	?	-3.2	-21.1%	0.0%	16.4µM*
COc1ccc(/C=C/C(=O)OCC(=O)N2c3ccccc3CC2C)c(OC)c1 (stereo not drawn)	?	-19.9	2.0%	3.5%	18.4µM*
COc1ccc(CCNC(=O)c2ccc3c(c2)sc2nc(-c4ccccc4)cn23)cc1OC	5.17µM*	·	·	·	7.31µM*
COc1ccc(CC(=O)Nc2ccccc2-c2ccccc2)cc1OC	16.4µM*	-28.1	-9.1%	-7.4%	20.6µM*
CCCCCC(=O)NC(=S)NC1C2CC3CC(C2)CC1C3 (stereo not drawn)	?	76.9	?	?	?
CCOC(=O)C1=C(C)C(c2ccc(OC)cc2)NC(=S)N1 (stereo not drawn)	20.6µM*	3.9	7.6%	3.2%	29.1µM*
CCN(CCNC(=O)CCCn1nc(C)n2c(cc3sccc32)c1=O)c1ccccc1	14.6µM*	-2.7	5.7%	10.4%	23.1µM*
O=C(COc1ccc(F)cc1)N1CCC(Cc2ccccc2)CC1	?	-12.1	0.2%	0.9%	-14.6%
COc1cc(-c2c(C(=O)c3ccccc3)[nH]c(N)c2C(N)=O)ccc1F	?	0.0	8.1%	14.3%	?
CCCCC(Sc1ccc2nnc(-c3ccccn3)n2n1)C(=O)O (stereo not drawn)	17.5%	·	·	·	-1.1%
CCCOc1ccc2c3c(c(=O)oc2c1OCCC)CCCC3	?	-5.8	-27.6%	-11.4%	?
Cc1cccc(NS(=O)(=O)c2ccc(C(=O)NCC(c3ccccc3)N(C)C)cc2)c1C (stereo not drawn)	16.4µM*	-6.5	?	?	?
